In all, about 220,000 compounds went through this assay and about 16,000 (7.3%) were called active. Inconclusive results (about 25%) are left out. Calls come from the whole dose curve; as a rule, active = well fitted inhibition curve with a large enough effect (not every such curve was filed as active); inconclusive = small, poorly fitted or top-dose-only effect, or another doubt; inactive = no such curve, though single readings can be large or run the other way. For the sample, actives were picked, then their nearest neighbours and some compounds at random.
Molecular target: Aldehyde dehydrogenase 1A1 (Homo sapiens) (UniProt P00352)
Sequence (P00352 whole entry, looked up): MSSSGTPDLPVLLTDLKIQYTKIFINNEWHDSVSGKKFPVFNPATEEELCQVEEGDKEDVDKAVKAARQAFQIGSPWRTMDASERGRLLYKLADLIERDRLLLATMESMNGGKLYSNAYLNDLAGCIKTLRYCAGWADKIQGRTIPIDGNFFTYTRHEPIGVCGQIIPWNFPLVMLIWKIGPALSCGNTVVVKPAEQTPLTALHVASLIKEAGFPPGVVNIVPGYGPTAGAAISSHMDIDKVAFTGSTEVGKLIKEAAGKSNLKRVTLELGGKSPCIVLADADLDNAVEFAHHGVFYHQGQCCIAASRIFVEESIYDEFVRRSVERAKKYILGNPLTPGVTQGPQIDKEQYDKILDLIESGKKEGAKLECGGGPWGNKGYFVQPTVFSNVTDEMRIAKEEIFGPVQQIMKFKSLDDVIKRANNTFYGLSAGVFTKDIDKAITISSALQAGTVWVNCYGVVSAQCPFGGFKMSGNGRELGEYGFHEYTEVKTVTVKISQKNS
Experiment: qHTS Assay for Inhibitors of Aldehyde Dehydrogenase 1 (ALDH1A1);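 for activity, negative = inhibition: plate controls were no enzyme wells and a reference inhibitor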
Settings: Purified ALDH1A1, NADH fluorescence, propionaldehyde substrate; series mostly up to 75.3 µM
Potency is the fitted concentration of half-maximal effect.

Potency, inactive:
Cc1cccc(NC(=S)N2CCCC(c3nc4ccccc4[nH]3)C2)c1 (stereo unspecified), CC12C(=O)N(c3ccccc3)C(=O)C1C(c1ccccc1)N1CCCN12 (stereo unspecified), O=C(Nn1c(-c2ccccc2)nc2ccccc2c1=O)c1ccc([N+](=O)[O-])cc1, O=C1N/C(=C/c2cccs2)C(=O)N1Cc1ccc(F)cc1, Cc1ccc(-n2c(C)cc(C(=O)CSc3nnc4ccccn34)c2C)cc1, CCc1cccc(C)c1NC(=S)N(CCCN1CCN(C)CC1)Cc1cccs1, Cc1ccc(-n2cc(CN(C)Cc3nccn3C)c(-c3cccc(C)c3)n2)cc1, CCCCC(NC(=O)c1cccc(Br)c1)C(=O)O (stereo unspecified), CC(C)(C)NC(=O)CN(C(=O)c1csnn1)c1ccccc1-c1ccccc1, O=C(Nc1nc(-c2cccnc2)cs1)c1ccccc1F, CCN(CC)CCNC(=O)C1c2ccccc2C(=O)N(C)C1c1cn(C)c2ccccc12 (stereo unspecified), Cc1n[nH]c(=O)n1-c1ccc(C(C)C)cc1, COc1ccc(CCn2nnnc2C(c2ccccc2)N2CCN(C)CC2)cc1OC (stereo unspecified), Cc1nc(N)c(Br)c(C)c1Br, CN1/C(=C\C(=O)c2cccnc2Cl)C(C)(C)c2ccccc21, CCCn1c(SCC(=O)N2CCc3ccccc32)nnc1-c1ccncc1, C/C(=N/Nc1ccc(Cl)cc1)c1cnnc(-c2ccccc2)n1, CCCCC/C=C\C/C=C\CCCCCCCCCC(=O)O, CCC(C)NCC(=O)Nc1ccc([N+](=O)[O-])cc1C(=O)Nc1ccccc1F (stereo unspecified), CCOCCCNC(=S)N1CCC(NC(=O)C2CCCCC2)CC1, CCOc1cc(/C=C2/C(=N)N3OC(C)=CC3=NC2=O)ccc1OC, CC(C)c1nc(CNC(=O)CC2C(=O)NCCN2Cc2ccoc2)cs1 (stereo unspecified), C=CCN(c1ccccc1C(=O)NCC(=O)OCC)S(=O)(=O)c1ccc(C)cc1, COc1cccc(N2C(=O)C3CCCN3C2c2ccc(F)cc2)c1 (stereo unspecified), COc1cccc2c(N/N=C/c3ccco3)cc(C)nc12, Fc1cccc(Cc2noc(CN3CCN(c4cnccn4)CC3)n2)c1, CCC1CO/C(=C(\C(=C(Cl)Cl)N2CCOCC2)[N+](=O)[O-])N1 (stereo unspecified), O=C(NCCOc1ccccc1F)Nc1ccc(Br)cc1, C=CCc1cccc2cc(C(=O)Nc3ccc(NC(C)=O)cc3)c(=O)oc12, Cc1cc(CO)nn1-c1ccc([N+](=O)[O-])cc1, CCN(C(=O)CSc1nc2ccccc2n1CC)C1CCS(=O)(=O)C1 (stereo unspecified), O=C1CCCCC(=O)c2ccccc2N1, Cc1ccc(-n2c(C)cc(C(=O)CN3C(=O)C(=O)N(C4CCCC4)C3=O)c2C)cc1, O=C(COC(=O)Cn1cnc2ccccc2c1=O)NCc1ccccc1Cl, CCCN(CC(=O)Nc1ccc(OC)c(OC)c1)CC(=O)Nc1ccc(F)c(F)c1F, CN1CCN(c2ccc(CNS(=O)(=O)c3cccc(F)c3)cc2)CC1, O=C(Nc1ccccc1N1CCOCC1)c1csc2c1CCCC2, CC(=O)NC1C(OCc2ccccc2)OC(COC(C)=O)C(OC(C)=O)C1OC(C)=O (stereo unspecified), CC1CN(C2CCCCC2)c2nc3c(c(=O)n(C)c(=O)n3C)n2C1 (stereo unspecified), CC(O)C(NS(=O)(=O)c1ccc(Cl)cc1)C(=O)OCc1cc([N+](=O)[O-])cc2c1OCOC2 (stereo unspecified), O=C(O)CSc1nnc(-c2ccc3c(c2)OCO3)n1-c1ccccc1, Cc1ccccc1NC(=O)NNC(=O)OC(C)(C)C, CCCCNCc1ccc(SC)cc1, O=C(COc1ccc([N+](=O)[O-])cc1Cl)Nn1cnnc1, CCc1c(C)sc(NC(=O)/C=C/c2ccc3c(c2)OCO3)c1C(=O)OC

Potency, active:
COC(=O)c1sc(=S)n(-c2ccccc2)c1N 7.08 µM, CCOc1ccc(Br)cc1S(=O)(=O)Nc1cccc(S(=O)(=O)N(CC)CC)c1 11.2 µM, Cc1ccc(COc2ccc(C(=O)NN)cc2)cc1 1 µM, COc1ccc(C)cc1-n1nnnc1SCC(=O)c1cc(C)n(Cc2ccco2)c1C 15.8 µM, Cc1ccc(C(=O)CSc2nc3ccccc3c(=O)n2N)o1 28.2 µM, Cc1c(Cl)cccc1NC(=O)Nc1ccc(C(=O)N2CCCC2)cc1 20 µM, CCOC(=O)N1CCN(CC(=O)Nc2cc(C)nn2-c2nc3ccccc3s2)CC1 15.8 µM, COc1ccc(NS(=O)(=O)c2cc(NC(=O)C3CCCCC3)ccc2N2CCOCC2)cc1 2.51 µM, COc1ccccc1NC(=O)/C=C/C(N)=O 28.2 µM

activity, negative = inhibition, inactive:
Cc1ccc2nc(CC(=O)c3ccc4ccccc4c3)c(=O)[nH]c2c1 12.1% [at 13.5 µM], COC(=O)C1=C(C(=O)OC)[C@@H]2N(C)c3ccccc3[C@@]23C[C@@H](C(=O)OC)N(S(=O)(=O)c2cccs2)C3=N1 0.268% [at 13.5 µM]

Source: PubChem BioAssay AID1030 (National Center for Advancing Translational Sciences (NCATS), 2008)
